Laboratory results: PubChem BioAssay (Tox21)
“And” between values parts separate entries of the source, which are not always exact repeats. Identical values can stand only once. More than one record can exist for a structure, and the calls need not agree. The source made the active and inactive calls. A call without a number means that no potency is given here. Unless noted, calls come from the whole dose curve; as a rule, active = well fitted curve in the direction sought with a large enough effect in the repeat runs; inconclusive = weak or mixed curves; inactive = no such curve, though single readings can be large; an effect the other way counts as inactive or inconclusive.

What was measured:
[1] = qHTS assay to identify small molecule antagonists of the thyroid receptor (TR) signaling pathway - cell viability counter screen (AID 743064); conditions: GH3.TRE-Luc viability, CellTiter-Fluor, 24 h; series mostly up to 70.3 µM; note: nearly all actives have a fitted effect of over 50% in size; note: potency is the fitted concentration of half-maximal effect
Method in brief: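 Counter screen for cytotoxicity: compound plus T3 (1 nM final) on GH3.TRE-Luc cells, 23.5 h at 37 °C, then fluorescence viability readout with CellTiter-Fluor.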

[2] = qHTS assay to identify small molecule antagonists of the thyroid receptor (TR) signaling pathway (AID 743065); conditions: GH3.TRE-Luc, T3-stimulated luciferase inhibition, 23.5 h; series mostly up to 70.3 µM; note: nearly all actives have a fitted effect of over 55% in size; note: potency is the fitted concentration of half-maximal effect
Method in brief: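 GH3.TRE-Luc rat pituitary cells (two TREs driving luciferase) were dosed with compound, then stimulated with 1 nM T3 (final) for 23.5 h at 37 C. ONE-Glo luminescence was the read-out, with CellTiter-Fluor fluorescence as the cytotoxicity counter-screen.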

[3] = system: thyroid hormone receptor (rat, GH3 cells); assay: qHTS assay to identify small molecule agonists of the thyroid receptor (TR) signaling pathway (AID 743066; calls by dose curve); conditions: GH3.TRE-Luc cells, TR agonist luciferase, 24 h; series mostly up to 83.9 µM
[4] = molecular target: Aromatase (Homo sapiens) (UniProt P11511); assay: qHTS assay to identify aromatase inhibitors (AID 743083); conditions: MCF-7 aro ERE, testosterone-driven ERE luciferase, 24 h; series mostly up to 70.3 µM; note: nearly all actives have a fitted effect of over 55% in size; note: potency is the fitted concentration of half-maximal effect
[5] = qHTS assay to identify aromatase inhibitors - cell viability counter screen (AID 743084); conditions: MCF-7 aro ERE viability, CellTiter-Fluor, 24 h; series mostly up to 70.3 µM;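 note: cells stimulated with testosterone during compound exposure; nearly all actives have a fitted effect of over 55% in size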; note: potency is the fitted concentration of half-maximal effect
[6] = molecular target: Aryl hydrocarbon receptor (Homo sapiens) (UniProt P35869); assay: qHTS assay to identify small molecule that activate the aryl hydrocarbon receptor (AhR) signaling pathway (AID 743085); conditions: HepG2 AhR-luc (HG2L7.5c1), luciferase, 24 h; series mostly up to 70.3 µM; note: nearly all actives have a fitted effect of over 15% in size; note: potency is the fitted concentration of half-maximal effect;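 for activation: HG2L7.5c1 human HepG2 liver cells with stably integrated DRE-driven firefly reporter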
Method in brief: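 Measured in HG2L7.5c1 cells: CellTiter-Fluor signal (30 min incubation, 37C) for viability, then luciferase luminescence (30 min, room temperature). Compound contact time was 24 h at 37C, following a 5 h pre-incubation.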

[7] = qHTS assay to identify small molecule that activate the aryl hydrocarbon receptor (AhR) signaling pathway - cell viability counter screen (AID 743086); conditions: HepG2-AhR-luc viability, CellTiter-Fluor, 24 h; series mostly up to 70.3 µM; note: nearly all actives have a fitted effect of over 45% in size; note: potency is the fitted concentration of half-maximal effect
Method in brief: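 HepG2-AhR-luc (HG2L7.5c1) cells, 4000/well, treated 24 h at 37 C with compound; viability measured as CellTiter-Fluor fluorescence after 30 min in the same wells as the luciferase read.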

[8] = molecular target: Peroxisome proliferator-activated receptor gamma (Homo sapiens) (UniProt P37231); assay: qHTS assay to identify small molecule antagonists of the peroxisome proliferator-activated receptor gamma (PPARg) signaling pathway (AID 743191; calls by dose curve; note: nearly all actives have a fitted effect of over 30% in size); conditions: HEK293H PPARg-UAS-bla, beta-lactamase ratio, antagonist, 17 h; series mostly up to 62.6 µM
Method in brief: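 GeneBLAzer PPARg UAS-bla HEK293H cells, 5 h post-plating, exposed to compounds 17 h at 37C. LiveBLAzer B/G FRET substrate added for 1 h at room temperature; beta-lactamase reporter read by fluorescence intensity.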

[9] = qHTS assay for small molecule agonists of the antioxidant response element (ARE) signaling pathway (AID 743202; active = well fitted activation curve with a large enough effect in the signal ratio in the repeat runs, not every such curve was filed as active; inconclusive = weak or mixed curves, or effect the other way; inactive = no such curve, though single readings can be large or run the other way; the % refers to the signal ratio; note: potency is the fitted concentration of half-maximal effect); conditions: HepG2 ARE-bla reporter, beta-lactamase FRET, 16 h; series mostly up to 73.3 µM
Method in brief: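 ARE-bla HepG2 cells (beta-lactamase reporter under the antioxidant response element), plated 5 hours, then exposed to compounds 16 hours at 37 C. LiveBLAzer B/G FRET substrate added for 2 hours at room temperature; fluorescence intensity read.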

[10] = qHTS assay for small molecule activators of the heat shock response signaling pathway - cell viability counter screen (AID 743209); conditions: HSE-bla HeLa viability, CellTiter-Glo luminescence, 5 h; series mostly up to 62.6 µM; note: nearly all actives have a fitted effect of over 50% in size; note: potency is the fitted concentration of half-maximal effect
Method in brief: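 Counter screen for cytotoxicity in HeLa HSE-bla reporter cells. Treatment was 5 h at 37 C; viability was detected by luminescent ATP assay (CellTiter-Glo) in the same wells as the beta-lactamase read.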

[11] = molecular target: Estrogen receptor (Homo sapiens) (UniProt P03372); assay: qHTS assay to identify small molecule antagonists of the estrogen receptor alpha (ER-alpha) signaling pathway (AID 743069; active = well fitted curve in the direction sought with a large enough effect in the signal ratio in the repeat runs, not every such curve was filed as active; inconclusive = weak or mixed curves, or effect the other way; inactive = no such curve, though single readings can be large or run the other way; the % refers to the signal ratio; note: potency is the fitted concentration of half-maximal effect); conditions: HEK293 ER-alpha-UAS-bla, beta-lactamase ratio, antagonist mode; series mostly up to 69.4 µM
Method in brief: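 HEK293 ER-alpha-UAS-bla GripTite cells, held overnight in 2% charcoal-stripped FBS, 5,000 cells/well, preincubated 4 h, then compound plus 17beta-estradiol for 18 h at 37C. Beta-lactamase read by LiveBLAzer B/G FRET substrate, 2 h at room temperature.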

[12] = qHTS assay to identify small molecule antagonists of the estrogen receptor alpha (ER-alpha) signaling pathway - cell viability counter screen (AID 743074; calls by dose curve;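 note: HEK293 cells carrying ER-alpha-UAS-bla reporter stimulated with 17beta-estradiol; nearly all actives have a fitted effect of over 45% in size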; note: potency is the fitted concentration of half-maximal effect); conditions: ERalpha-bla HEK293 viability, CellTiter-Glo luminescence, 18 h; series mostly up to 69.4 µM
[13] = molecular target: Estrogen receptor (Homo sapiens) (UniProt P03372); assay: qHTS assay to identify small molecule agonists of the estrogen receptor alpha (ER-alpha) signaling pathway (AID 743075; calls by dose curve; note: potency is the fitted concentration of half-maximal effect); conditions: HEK293 ER-alpha-UAS-bla, beta-lactamase FRET ratio, 18 h; series mostly up to 70.1 µM
[14] = molecular target: Estrogen receptor (Homo sapiens) (UniProt P03372); assay: qHTS assay to identify small molecule agonists of the estrogen receptor alpha (ER-alpha) signaling pathway using the BG1 cell line (AID 743079); conditions: BG1Luc4E2 cells, ERE-luciferase agonist, 22 h; activation: at 70.3 µM (top of the series) unless noted; note: nearly all actives have a fitted effect of over 20% in size; note: potency is the fitted concentration of half-maximal effect
[15] = qHTS assay to identify small molecule antagonists of the estrogen receptor alpha (ER-alpha) signaling pathway using the BG1 cell line (AID 743080; calls by dose curve;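 note: BG1 cells stimulated with 17beta-estradiol alongside compound; nearly all actives have a fitted effect of over 25% in size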; note: potency is the fitted concentration of half-maximal effect); conditions: BG1Luc4E2 ERE-luciferase antagonist mode, luminescence; series mostly up to 70.3 µM
Method in brief: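 BG1-Luc-4E2 cells (endogenous full-length ER-alpha, 4xERE luciferase) hormone-starved 5 days in charcoal-stripped FBS, plated 4,000/well for 24 h, then compound plus 17beta-estradiol for 21.5 h at 37 C; ONE-Glo luminescence read.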

[16] = qHTS assay to identify small molecule antagonists of the estrogen receptor alpha (ER-alpha) signaling pathway using the BG1 cell line - cell viability counter screen (AID 743081); conditions: BG1Luc4E2 viability, CellTiter-Fluor, 22 h; series mostly up to 70.3 µM;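 note: compound given together with 17beta-estradiol as the ER stimulus; nearly all actives have a fitted effect of over 45% in size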; note: potency is the fitted concentration of half-maximal effect
[17] = qHTS assay to identify small molecule antagonists of the peroxisome proliferator-activated receptor gamma (PPARg) signaling pathway - cell viability counter screen (AID 743194); conditions: PPARg-bla HEK293H viability, CellTiter-Glo luminescence, 17 h; Potency: co-treated with 50 nM rosiglitazone unless noted; series mostly up to 62.6 µM; note: nearly all actives have a fitted effect of over 55% in size; note: potency is the fitted concentration of half-maximal effect
Method in brief: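 Cytotoxicity counter screen in PPARg-bla HEK293H cells, same wells as reporter assay. Compounds plus 50 nM rosiglitazone (final) for 17 h at 37 C, then viability read by CellTiter-Glo luminescence.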

[18] = qHTS assay for small molecule agonists of the antioxidant response element (ARE) signaling pathway - cell viability counter screen (AID 743203; calls by dose curve; note: nearly all actives have a fitted effect of over 55% in size); conditions: ARE-bla HepG2 viability, CellTiter-Glo luminescence, 16 h; series mostly up to 73.3 µM
Method in brief: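 Compounds in DMSO were pinned onto ARE-bla HepG2 cells plated 5 hrs earlier at 2,000 cells/well. Sixteen hours later at 37C/5% CO2, CellTiter-Glo was added and luminescence measured after 30 min at room temperature.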

[19] = qHTS assay for small molecule activators of the heat shock response signaling pathway (AID 743210; active = well fitted activation curve with a large enough effect in the signal ratio in the repeat runs, with a control signal flat, not every such curve was filed as active; inconclusive = weak or mixed curves; the % refers to the signal ratio); conditions: HeLa HSE-bla reporter, beta-lactamase ratio, 5 h; series mostly up to 62.6 µM
Method in brief: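 HSE-bla HeLa cells (beta-lactamase reporter under heat shock response elements), plated overnight, then exposed to compounds 5 h at 37 C; LiveBLAzer B/G FRET substrate added, 2.5 h at room temperature, fluorescence intensity read.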

[20] = molecular target: Peroxisome proliferator-activated receptor gamma (Homo sapiens) (UniProt P37231); assay: qHTS assay to identify small molecule agonists of the peroxisome proliferator-activated receptor gamma (PPARg) signaling pathway (AID 743094; active = well fitted activation curve with a large enough effect in the signal ratio in the repeat runs, not every such curve was filed as active; inconclusive = weak or mixed curves, or effect the other way; inactive = no such curve, though single readings can be large or run the other way; the % refers to the signal ratio); conditions: HEK293H PPARg-UAS-bla, beta-lactamase FRET ratio, 17 h; series mostly up to 57 µM
Method in brief: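 Following 5 h plating at 37C, PPARg-bla HEK293H cells receive compound or DMSO for 17 h; fluorescence intensity is recorded after LiveBLAzer B/G loading for 1 h at room temperature.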

Aryl hydrocarbon receptor (Homo sapiens), sequence (P35869 whole entry, looked up): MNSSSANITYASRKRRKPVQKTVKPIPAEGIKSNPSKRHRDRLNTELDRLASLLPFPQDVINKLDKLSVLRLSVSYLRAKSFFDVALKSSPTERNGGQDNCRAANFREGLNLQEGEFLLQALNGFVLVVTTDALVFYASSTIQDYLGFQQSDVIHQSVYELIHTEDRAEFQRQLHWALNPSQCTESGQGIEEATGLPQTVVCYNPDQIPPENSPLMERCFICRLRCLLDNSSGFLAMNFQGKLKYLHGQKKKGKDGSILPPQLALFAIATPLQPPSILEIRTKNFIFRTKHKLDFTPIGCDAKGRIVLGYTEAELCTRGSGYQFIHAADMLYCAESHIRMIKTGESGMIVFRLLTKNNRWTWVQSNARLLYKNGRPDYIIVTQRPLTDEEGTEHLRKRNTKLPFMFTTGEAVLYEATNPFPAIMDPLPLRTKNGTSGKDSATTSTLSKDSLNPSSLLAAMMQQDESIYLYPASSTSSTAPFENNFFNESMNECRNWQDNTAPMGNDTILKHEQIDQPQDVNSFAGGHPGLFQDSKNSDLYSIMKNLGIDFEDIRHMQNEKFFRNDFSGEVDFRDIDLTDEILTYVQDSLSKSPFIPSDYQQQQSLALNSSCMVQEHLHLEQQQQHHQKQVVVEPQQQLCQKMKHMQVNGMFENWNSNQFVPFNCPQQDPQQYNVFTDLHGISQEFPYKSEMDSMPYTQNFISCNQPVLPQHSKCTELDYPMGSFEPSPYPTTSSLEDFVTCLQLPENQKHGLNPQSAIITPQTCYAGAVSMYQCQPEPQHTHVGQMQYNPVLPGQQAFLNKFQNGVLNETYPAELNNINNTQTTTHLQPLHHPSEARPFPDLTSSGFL
Estrogen receptor (Homo sapiens), sequence (P03372 whole entry, looked up): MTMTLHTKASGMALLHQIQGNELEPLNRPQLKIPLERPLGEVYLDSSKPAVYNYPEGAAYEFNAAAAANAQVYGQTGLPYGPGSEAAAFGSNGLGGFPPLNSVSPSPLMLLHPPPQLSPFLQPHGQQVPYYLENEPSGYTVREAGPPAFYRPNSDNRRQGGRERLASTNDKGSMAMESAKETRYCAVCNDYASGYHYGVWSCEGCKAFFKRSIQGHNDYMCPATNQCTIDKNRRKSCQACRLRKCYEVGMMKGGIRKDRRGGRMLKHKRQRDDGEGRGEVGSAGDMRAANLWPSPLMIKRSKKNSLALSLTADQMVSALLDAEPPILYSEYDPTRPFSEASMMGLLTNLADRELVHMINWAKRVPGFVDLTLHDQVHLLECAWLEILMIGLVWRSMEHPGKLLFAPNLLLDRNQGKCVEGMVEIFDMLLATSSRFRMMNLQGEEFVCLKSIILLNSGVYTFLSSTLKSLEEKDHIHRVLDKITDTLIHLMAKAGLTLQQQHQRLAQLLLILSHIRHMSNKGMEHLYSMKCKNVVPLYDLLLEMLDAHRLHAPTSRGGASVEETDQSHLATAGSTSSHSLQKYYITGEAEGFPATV
Peroxisome proliferator-activated receptor gamma (Homo sapiens), sequence (P37231 whole entry, looked up): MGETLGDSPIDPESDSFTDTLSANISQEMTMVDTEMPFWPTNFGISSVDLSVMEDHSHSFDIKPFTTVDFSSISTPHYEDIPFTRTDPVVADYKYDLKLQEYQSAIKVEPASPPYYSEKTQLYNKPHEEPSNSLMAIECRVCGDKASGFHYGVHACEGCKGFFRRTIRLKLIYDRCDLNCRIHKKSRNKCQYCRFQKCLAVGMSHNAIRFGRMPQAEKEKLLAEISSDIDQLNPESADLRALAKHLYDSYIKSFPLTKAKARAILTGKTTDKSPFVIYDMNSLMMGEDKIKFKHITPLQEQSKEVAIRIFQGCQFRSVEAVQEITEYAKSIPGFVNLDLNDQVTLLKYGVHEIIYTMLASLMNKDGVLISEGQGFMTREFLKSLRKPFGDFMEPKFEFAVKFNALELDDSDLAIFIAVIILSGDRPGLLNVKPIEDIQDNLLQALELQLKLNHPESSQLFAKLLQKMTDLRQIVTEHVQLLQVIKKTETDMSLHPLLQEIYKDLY
Aromatase (Homo sapiens), sequence (P11511 whole entry, looked up): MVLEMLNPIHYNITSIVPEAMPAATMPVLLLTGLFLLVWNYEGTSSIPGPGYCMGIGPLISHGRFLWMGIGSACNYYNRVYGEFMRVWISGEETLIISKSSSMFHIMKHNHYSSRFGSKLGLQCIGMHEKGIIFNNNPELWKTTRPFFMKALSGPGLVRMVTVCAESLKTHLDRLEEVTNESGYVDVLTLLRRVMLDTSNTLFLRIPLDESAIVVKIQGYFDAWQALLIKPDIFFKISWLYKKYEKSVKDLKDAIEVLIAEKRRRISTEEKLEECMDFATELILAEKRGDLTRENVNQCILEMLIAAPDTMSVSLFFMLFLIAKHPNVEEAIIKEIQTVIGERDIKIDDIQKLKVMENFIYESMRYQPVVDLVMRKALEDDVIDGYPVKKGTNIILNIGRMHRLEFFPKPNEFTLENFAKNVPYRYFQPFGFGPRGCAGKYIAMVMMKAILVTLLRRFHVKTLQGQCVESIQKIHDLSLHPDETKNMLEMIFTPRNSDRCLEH

Row | SMILES | Potency [1] | Potency [2] | Potency [3] | Potency [4] | Potency [5] | Potency [6] | Potency [7] | Potency [8] | Potency [9] | Potency [10] | Potency [11] | Potency [12] | Potency [13] | Potency [14] | Potency [15] | Potency [16] | Potency [17] | Potency [18] | Potency [19] | Potency [20]
1 | Nc1ccc([N+](=O)[O-])cc1N | 24.3 µM (active) and 43.3 µM (active) | 48.5 µM (active) and 48.6 µM (active) | inactive | inactive | 30.6 µM (active) | 61.1 µM (active) | 27.3 µM (active) and 30.6 µM (active) | inactive | 0.968 µM (active) | inactive |  |  |  |  |  |  |  |  |  | 
2 | C[N+](C)(C)CC(=O)O | inactive |  | inactive | inactive | inactive | inactive | inactive | inactive | inactive | inactive | inactive | inactive | inactive | inactive | inactive | inactive | inactive | inactive |  | 
3 | CCN(CC)C(=O)C(C)Oc1cccc2ccccc12 (stereo not given) | inactive |  | inactive | 34.4 µM (active) | inactive | 54.9 µM (active) and 30.6 µM (active) |  | inactive | inactive | inactive | inactive | inactive | inactive | inactive |  | inactive | inactive | inactive | inactive | 
4 | CCCCSP(=O)(SCCCC)SCCCC |  | inactive | inactive | inactive | inactive | inactive | inactive |  | inactive | inactive |  | inactive |  |  |  | inactive | inactive | inactive | inactive | 
5 | N#Cc1c(Cl)c(Cl)c(Cl)c(C#N)c1Cl | 847 nM (active) and 193 nM (active) | 476 nM (active) and 172 nM (active) |  | 1.51 µM (active) and 969 nM (active) | 1.69 µM (active) and 1.93 µM (active) | inactive | inactive and 21.7 µM (active) |  |  | 854 nM (active) and 616 nM (active) | 3.4 µM [inconclusive] (active) | 42.8 µM (active) and 54.9 µM (active) | 87.1 µM [inconclusive] (active) |  |  | 53.4 µM (active) and 61.1 µM (active) |  |  |  | 
6 | CC(C)(C#N)N=NC(C)(C)C#N | inactive |  |  | inactive | inactive | inactive | inactive | inactive | inactive | inactive | inactive | inactive | inactive | inactive | inactive | inactive | inactive | inactive | inactive | inactive
7 | CS(=O)(=O)NC(=O)c1cc(Oc2ccc(C(F)(F)F)cc2Cl)ccc1[N+](=O)[O-] | inactive | inactive | inactive | inactive | inactive | inactive | inactive |  |  | inactive |  | inactive |  |  |  | inactive |  | inactive | inactive | 
8 | COP(=S)(OC)Oc1ccc(S(=O)(=O)N(C)C)cc1 | inactive |  | inactive | inactive and 61.1 µM (active) | inactive | inactive | inactive | inactive |  | inactive | inactive | inactive | inactive | inactive | inactive | inactive | inactive | inactive | inactive | 
9 | C[N+](C)(C)C | inactive |  | inactive | inactive | inactive | inactive | inactive | inactive | inactive | inactive | inactive | inactive | inactive | inactive and 49.1 µM (active) | inactive | inactive | inactive | inactive |  | inactive
10 | [CH3][Sn]([Cl])([Cl])[Cl] | inactive |  |  | inactive | inactive | inactive | inactive | inactive | inactive | inactive |  | inactive |  |  |  | inactive |  |  | inactive | inactive
11 | CNC(=S)S | inactive |  |  | inactive | inactive | inactive | inactive | inactive | inactive | inactive | inactive | inactive | inactive | inactive | inactive | inactive | inactive |  |  | 
12 | CCCCC(C#N)(Cn1cncn1)c1ccc(Cl)cc1 (stereo not given) | inactive |  | inactive | 4.84 µM (active) and 3.86 µM (active) | inactive | inactive | inactive | inactive | inactive | inactive | inactive | inactive | inactive | inactive | 30.5 µM (active) and 61.1 µM (active) | inactive | inactive |  | inactive | inactive
13 | CCCCCCCCCC(CC)c1ccc(S(=O)(=O)O)cc1 (stereo not given) |  |  | inactive |  | inactive |  | inactive |  | inactive | inactive and 39.9 µM (active) |  | inactive and 43.6 µM (active) |  |  |  | inactive | inactive and 15.5 µM [setting not given] (active) |  |  | 
